Source: PubChem BioAssay
Most compounds without a hit are left out; they make up all but 19% or so of the library.
ELG1 DNA repair = blocks ELG1-dependent DNA repair in HEK293T cells; 330,000 tested, 2.3% active; AID 504467; HEK293T ELG1-luciferase reporter, luminescence, 16 h; DNA damage induced by 5-fluorouridine; Potency, µM (doses to about 46.1 µM), for the others: top-dose activity change, negative = inhibition, actives largely listed as inhibitors; further: potency means the concentration at half of the fitted maximal effect; nearly all actives have a fitted effect of over 55% in size
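Quantitative HTS, concentration-response format. 2,000 cells/well co-treated with 5-fluorouridine and compound, 16 hr in 5% CO2 at 37 °C; ONE-Glo luminescence read after 30 min.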
IL-1B inflam inh = blocks inflammasome-driven IL-1 beta release | THP-1 LPS/ATP IL-1B secretion, AlphaLISA, 16 h; active compounds read low | activity change, % at 57.5 µM | 360,000 tested, 4.7% active; in the data active means activity change below about -50%; inconclusive means mostly about -30% to -49%
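Secreted IL-1B measured by AlphaLISA bead assay after 16 h compound exposure of THP-1 cells; compounds (final up to 57.5 uM) added 1 h before LPS (250 ng/mL) and ATP (1.25 mM) stimulation; lower signal means less secretion.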
TDP1 inh = inhibitors of human tyrosyl-DNA phosphodiesterase TDP1. Potency, µM (top dose mostly 130 µM), for the others: at the top dose activity change, negative = inhibition, usual class: inhibitors. recombinant TDP1, AlphaScreen DNA substrate cleavage. 350,000 tested, 0.28% active. AID 485290; further: potency means the concentration at half of the fitted maximal effect; nearly all actives have a fitted effect of over 40% in size
Target sequence (Q9NUW8 whole entry, looked up): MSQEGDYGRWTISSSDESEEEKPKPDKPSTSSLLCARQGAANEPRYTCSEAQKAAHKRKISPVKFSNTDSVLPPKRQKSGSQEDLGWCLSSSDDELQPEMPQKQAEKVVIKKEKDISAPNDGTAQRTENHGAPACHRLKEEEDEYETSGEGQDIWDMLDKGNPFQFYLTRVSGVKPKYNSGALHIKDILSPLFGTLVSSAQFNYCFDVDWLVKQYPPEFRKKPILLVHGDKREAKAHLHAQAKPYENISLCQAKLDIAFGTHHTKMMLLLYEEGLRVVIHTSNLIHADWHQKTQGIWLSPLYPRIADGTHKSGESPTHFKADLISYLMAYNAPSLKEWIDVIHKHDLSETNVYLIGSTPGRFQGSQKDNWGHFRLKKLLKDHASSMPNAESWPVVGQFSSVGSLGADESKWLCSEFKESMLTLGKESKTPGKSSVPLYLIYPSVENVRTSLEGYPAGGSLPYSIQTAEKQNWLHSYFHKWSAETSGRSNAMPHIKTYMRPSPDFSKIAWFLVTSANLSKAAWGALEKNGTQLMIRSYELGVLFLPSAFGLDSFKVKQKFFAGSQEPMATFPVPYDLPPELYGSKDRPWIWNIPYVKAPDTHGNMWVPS
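Steps: enzyme plus compound, 15 min RT; add biotin/phosphotyrosine-FITC oligonucleotide (15 nM final), react 5 min; add donor/acceptor beads (10 ug/ml final), 10 min; read AlphaScreen. Tdp1 at 1 nM final.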
DT40 TDP1 no CPT = qHTS for Inhibitors of human tyrosyl-DNA phosphodiesterase 1 (TDP1): qHTS in cells in absence of CPT | Potency, µM (top dose mostly 46.2 µM), inactives show top-dose activity change, negative = growth inhibition, usual class: inhibitors | 420,000 tested, 15% active | AID 686978, 2013 | DT40 Tdp1-/- hTDP1 cells, no CPT, ATP luminescence, 48 h; further: potency means the concentration at half of the fitted maximal effect; nearly all actives have a fitted effect of over 55% in size
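Chicken DT40 Tdp1-/- cells complemented with human TDP1, screened without camptothecin (DMSO vehicle only), 400 cells/well. Compounds pin-transferred, cells incubated at 37 °C for at least 48 hr. Growth read as ATP-dependent luminescence (CellTiter-Glo, 30 min at RT).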
TDP1 cell CPT = DT40-hTDP1 cell growth loss with CPT. AID 686979. chicken DT40 Tdp1-/-;hTDP1 cells + 20 nM CPT, ATP luminescence, 48 h. Potency, µM (top dose mostly 46.2 µM), inactives show at the top dose activity change, negative = growth inhibition, actives largely listed as inhibitors. 420,000 tested, 12% active; further: potency means the concentration at half of the fitted maximal effect; nearly all actives have a fitted effect of over 55% in size
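Chicken DT40 Tdp1-/- cells complemented with human TDP1, 400 cells/well, exposed to compounds plus 20 nM camptothecin for at least 48 h at 37 C; viability read as ATP content by CellTiter-Glo luminescence.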
Giardia killer = Giardia lamblia killing | Giardia lamblia trophozoite viability | activity change, % at 7.66 µM, hits read low | 340,000 tested, 0.15% active; in the data active means activity change below about -80%; inconclusive means between about -30% and that limit;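 further: parasites exposed to compound for two days anaerobically before the ATP read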
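Giardia trophozoites, 100 cells per well, were exposed to compounds for 48 hrs at 37 deg C under anaerobic conditions; viability was then read as ATP content by bioluminescence after 15-30 min at room temperature.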
Numbers without * were called inactive; ? = inconclusive; nt = no result given; [ ] = another dose, or the depositor's remark. Unless noted, the call rests on the fitted dose curve; in most records, active means well fitted curve in the direction sought with a large enough effect; inconclusive means small, poorly fitted or top-dose-only effect, or another doubt; inactive means no such curve, though single readings can be large; an effect the other way counts as inactive or inconclusive. On the % scale 0 is the no-effect control and ±100 the full control effect.

SMILES	ELG1 DNA repair	IL-1B inflam inh	TDP1 inh	DT40 TDP1 no CPT	TDP1 cell CPT	Giardia killer
CCOc1ccc(C(=O)Nc2cccc(C(=O)OCc3cc(=O)n4nc(C5CC5)sc4n3)c2)cc1	nt	nt	1%	?	?	nt
Cc1cc(=O)oc2cc(OCC(=O)N3CCN(C(C)c4ccccc4)CC3)c(Cl)cc12 (stereo not given)	21µM*	?	2%	?	?	-14
Cc1ccc(-c2cc(-c3ccc(C)cc3)[n+](C)o2)cc1	?	0	1%	0.33µM*	0.46µM*	4
Cc1ccc(N=Nc2cc(C)ccc2N)cc1	?	10	nt	0%	-26%	-13
O=C(NCc1ccccc1)N1CCc2c(sc3c2CCCC3)C1c1ccccc1 (stereo not given)	nt	nt	-9%	16µM*	?	nt
CN1C(=O)N(C)C(=O)C(CCc2ccncc2)(Cc2ccc3c(c2)OCO3)C1=O	-4%	-9	1%	16µM*	?	-6
CCN(CC)c1ccc(N=Cc2c(O)n(-c3ccc(Cl)cc3)c(=O)[nH]c2=O)cc1	1%	46	0%	?	21µM*	-1
c1ccc(C(O[C@H]2CCCN(CCc3ccc4c(c3)OCO4)C2)c2ccccc2)cc1	nt	nt	nt	24µM*	?	nt
CC[C@H](C)[C@H](NC(=O)[C@H](CCCN=C(N)N)NC(=O)[C@H](CCCN=C(N)N)NC(=O)[C@H](CC(C)C)NC(=O)[C@H](Cc1ccccc1)NC(=O)CNC(=O)CNC(=O)[C@@H](N)Cc1ccc(O)cc1)C(=O)N[C@@H](CCCN=C(N)N)C(=O)N1CCC[C@H]1C(=O)N[C@@H](CCCCN)C(=O)N[C@@H](CC(C)C)C(=O)N[C@@H](CCCCN)C(=O)O	nt	nt	10%	2%[4.12 µM]	8%[4.12 µM]	nt
CSc1ncc(/C=C2/C(=O)NC(=O)N(c3ccc(C)cc3)C2=O)cn1	3%	25	-1%	-24%	21%	-1
CCN(CC)CCc1c[nH]c2ccccc12	nt	nt	nt	-18%[166 µM]	-15%[166 µM]	nt
CN(C)CCN(C)CCc1ccc(Cl)c(Cl)c1	nt	nt	10%	21µM*	16µM*	nt
CC(C)(C)c1cc(C=C(C#N)C#N)cc(C(C)(C)C)c1O	-29%	-77*	12%	0.65µM*	0.65µM*	-6
CCOC(=O)c1c(C)n(Cc2ccccc2)c2ccc(OCC(O)CN3C(=O)CNC3=O)cc12 (stereo not given)	?	-26	4%	15µM*	?	-7
COc1ccc(OC(=O)N(C)C[C@H]2OCc3cnnn3CCCC(=O)N([C@H](C)CO)C[C@@H]2C)cc1	nt	12	nt	-5%	4%	nt
O=C(CCc1nc(C2=CCN(Cc3cccc(Cl)c3)CC2)no1)Nc1ccccc1F	nt	nt	5%	12µM*	15µM*	nt
O=c1[nH]c(=S)n(C2CC2)c(O)c1/C=N/Nc1cccc2ccccc12	13%	6	5%	?	16µM*	-2
CC(C)c1ccc(NC(=O)c2ccc(F)c(S(=O)(=O)N3CCc4ccccc4C3)c2)cc1	nt	nt	7%	5.2µM*	4.6µM*	nt
O=c1[nH]c(=O)n(-c2ccccc2F)c(O)c1/C=C1\C=Nc2ccccc21	3%	46	nt	21µM*	16µM*	-7
COC(=O)C1=C(N)OC(C)=C(C(C)=O)C12C(=O)N(C)c1ccccc12 (stereo not given)	0%	2	3%	21µM*	?	-1
O=C(NNc1c(F)c(F)cc(F)c1F)c1cc2ccccc2oc1=O	?	18	-3%	7%	-6%	11
O=C(Nc1nc2c(Cl)cccc2s1)c1ccc(S(=O)(=O)N2CCc3ccccc32)cc1	nt	nt	5%	?	?	nt
CCCCOCC1CO1 (stereo not given)	nt	nt	-11%	nt	nt	nt
Cc1c(NC(=O)Nc2cccc(C(F)(F)F)c2)sc2nc3n(c(=O)c12)CCC(C)CC3 (stereo not given)	nt	nt	-4%	18µM*	13µM*	nt
c1ccc(C2(NC3=NCCO3)CCCCC2)cc1	nt	?	nt	9.2µM*	?	nt
SMILES	ELG1 DNA repair	IL-1B inflam inh	TDP1 inh	DT40 TDP1 no CPT	TDP1 cell CPT	Giardia killer
O=[N+]([O-])c1cc(F)c(N2CCCCC2)cc1Br	19%	22	-1%	?	13%	2
CCCN(CCC)[C@@H]1CCc2c(OC)cccc2[C@@H]1C	nt	nt	7%	15µM*	?	nt
C[C@H](N)C(=O)N[C@@H](C)C(=O)N[C@@H](Cc1ccccc1)C(=O)CCl	nt	nt	10%	?	?	nt
O=C1NC(=O)C(CCc2ccncc2)(CCc2ccccn2)C(=O)N1c1ccc(Br)cc1 (stereo not given)	2%	24	6%	9.2µM*	10µM*	10
CC[C@H]1CN2CC[C@@H]1C[C@H]2[C@@H](O)c1ccnc2ccc(OC)cc12	nt	nt	7%[56.1 µM]	nt	nt	nt
O=C(O)C(Cl)Br (stereo not given)	nt	nt	6%	nt	nt	nt
c1ccc(CN2CCc3nc4ccccc4cc3C2)cc1	?	-11	nt	-18%	?	35
FC(F)(F)Oc1ccc(C2NCc3ccccc3-n3cccc32)cc1 (stereo not given)	-8%	7	nt	?	-26%	1
COc1ccc(CNC(=O)CSCc2cnn(-c3ccccc3)c2-n2cccc2)cc1OC	nt	nt	8%	13µM*	15µM*	nt
N[C@H](CCP(=O)(O)O)C(=O)O	nt	nt	-14%[56.1 µM]	6%	2%	nt
Cn1ncnc2c(=O)n(C)c(=O)nc1-2	6.5µM*	-108*	6%	0.29µM*	0.21µM*	-88*
CCC(=NCCc1ccccc1)c1c(O)n(C)c(=O)n(C)c1=O	?	-19	nt	8.2µM*	?	-4
C#CCC(Cc1cnc2nc(N)nc(N)c2n1)c1ccc(C(=O)N[C@@H](CCC(=O)O)C(=O)O)cc1 (stereo not given in full)	nt	nt	nt	0.024µM*	0.034µM*	nt
COC(=O)C1=C(c2cccc(C#N)c2)C[C@@H]2CC[C@H]1N2C(=O)NCc1cccc2ccccc12	-20%	-18	0%	-29%	?	-6
COc1ccc(-n2c(O)c(C=NCCN3CCN(C(C)=O)CC3)c(=O)[nH]c2=S)cc1	16%	34	nt	-16%	11%	2
C[C@]12CC[C@H]3[C@@H](CCC4C[C@H](O)CC[C@@]43C)[C@@H]1CC[C@@H]2O (stereo not given in full)	nt	nt	8%[56.1 µM]	nt	nt	nt
CC1(C)CC[C@]2(C)CC[C@]3(C)C4C[C@@H]5OO[C@@]6(O5)C(CCCC6(C)C)[C@]4(C)CC[C@@]3(C)C2C1 (stereo not given in full)	nt	5	nt	5.2µM*	8.2µM*	29
Cc1ccccc1N1C(=O)NC(=O)/C(=C\c2cc(Br)c(N3CCOCC3)o2)C1=O	10%	-103*	-1%	7.3µM*	4.1µM*	8
Cl/C=C/Cl	nt	nt	10%	nt	nt	nt
